The values below are quoted from earlier work in PubChem BioAssay AID977608.

About 4,300 (100%) of roughly 4,300 compounds were called active. Cut-off not given; nearly all actives show IC50 up to about 1400 µM. So high a share suggests a set chosen from earlier hits. This is one part of the list. Starred links: 1 amine or outer side, 2 acyl side, 3 side chain; linkers in the order of their positions; H or OH if unused. Positions of bridges follow the written chain, without caps; N, C: chain ends. Non-standard residues stand in square brackets, D forms with d. Residues, ends and D or L forms follow the SMILES beside them. X1 = O=C([C@H](Cc1ccc(C(F)(F)[P+](O)(O)O)cc1)N[*:1])[*:2]; Nle(6-ylidene) = O=C([C@H](CCCC=[*:3])N[*:1])[*:2]; Abu = CC[C@H](N)C(=O)O

The nature of this data set: protein-ligand inhibition affinities from structures – PDB-derived complexes (AID 977608).

Turning to `CCCCn1cc[n+](CC(O)([P+](O)(O)O)[P+](O)(O)O)c1`, the 50% inhibitory concentration (IC50) (commonly the point on the concentration scale where inhibition reaches its midpoint) (literature IC50, protein: Farnesyl pyrophosphate synthase, PDB entry 4ga3) is 30 nM (active).

Take `CCCCCCCCCCCCCCCn1cc[n+](CC([P+](O)(O)O)[P+](O)(O)O)c1`: the IC50 runs as follows: (literature IC50, protein: Squalene synthase, HsSQS, PDB entry 3wcl) 260 nM (active); (literature IC50, protein: Squalene synthase, TcSQS, PDB entry 3wcg) 140 nM (active). On to `CCCCCCCCCCCCCCCn1cc[n+](CC(O)([P+](O)(O)O)[P+](O)(O)O)c1`, for which the IC50 (literature IC50, protein: Squalene synthase, HsSQS, PDB entry 3wci) is 270 nM (active).

Regarding `FC(F)(F)c1ccc(CNc2ccc(Cc3c[nH]c4ncccc34)cn2)cc1`, where the note is “literature IC50, protein: Mast/stem cell growth factor receptor Kit, PDB entry 4hvs”, the IC50 was 16 nM (active). With `COc1cnc2[nH]cc(Cc3ccc(NCc4ccc(C(F)(F)F)cc4)nc3)c2c1`, the IC50 (literature IC50, protein: Macrophage colony-stimulating factor 1 receptor (C667T, C830S, C907T mutation), PDB entry 4hw7) was 62 nM (active).

In the case of `S=CNc1ccc2oc(C3=NCCN3)cc2c1`, where the note is “literature IC50, protein: Chitinase A(W275G mutant), PDB entry 3as3”, the IC50 is 160000 nM (active). Consider `C[C@@H]1NC(=O)[C@@H]2CSSC[C@H](NC(=O)CN)C(=O)N[C@@H](CSSC[C@@H](C(N)=O)NC(=O)[C@H](CCCNC(N)N)NC(=O)[C@H](Cc3c[nH]c4ccccc34)NC1=O)C(=O)N[C@@H](CO)C(=O)N[C@@H](CC(=O)O)C(=O)N1CCC[C@H]1C(=O)N[C@@H](CCCNC(N)N)C(=O)N2`, for which, for the setting “literature IC50, protein: nicotinic acetylcholine receptor homolog AChBP, PDB entry 2c9t”, the IC50 was 33 nM (active).

With `CC(C)C[C@H]1NC(=O)[C@@H](Cc2c[nH]c3ccccc23)NC(=O)[C@@H](CCC(N)=O)NC(=O)[C@@H](Cc2c[nH]c3ccccc23)NC(=O)[C@@H](CCC(=O)O)NC(=O)[C@H]2CCCN2C(=O)[C@@H](CO)NC(=O)[C@@H](CCC(=O)O)NC(=O)[C@H](NC(=O)[C@@H](C)NC(=O)CNC(=O)[C@H](N)CCCCN)CSSC[C@H](C(=O)N[C@H](C)C(=O)N[C@H](C)C(=O)O)NC1=O`, the IC50 (literature IC50, protein: gp41 N-peptide, PDB entry 2r3c) was 2200 nM (active). For the compound `CC(=O)NCC(=O)N[C@H](C)C(=O)N[C@@H]1CSSC[C@H](C(=O)N[C@H](C)C(=O)N[C@H](C)C(=O)O)NC(=O)[C@@H](CC(C)C)NC(=O)[C@@H](Cc2c[nH]c3ccccc23)NC(=O)[C@@H](C)NC(=O)[C@@H](Cc2c[nH]c3ccccc23)NC(=O)[C@@H](CCC(=O)O)NC(=O)[C@@H](CCCNC(N)N)NC(=O)[C@@H](Cc2cnc[nH]2)NC(=O)[C@@H](CCCNC(N)N)NC(=O)[C@@H](C)NC(=O)[C@@H](CCC(=O)O)NC1=O`, the concentration for half-maximal inhibition (IC50) (literature IC50, protein: IQN17, PDB entry 1czq) was 29000 nM (active).

As to `Cc1c(C(=O)O)cccc1-c1nc2nc(N)nc(OCC3CCCCC3)c2[nH]1`, the IC50 (literature IC50, protein: CYCLIN-DEPENDENT KINASE 2, CDK2, PDB entry 4cfu) is 100000 nM (active). Regarding `CNC(=O)NC(N)NCCC[C@H](NC(=O)Cn1nncc1CO/N=C/c1ccnc2ccccc12)C(=O)N(Cc1ccccc1)Cc1ccccc1` (stereo partly drawn), under “literature IC50, protein: Chitinase B, PDB entry 3wd1”, the IC50 was 22 nM (active). Regarding `CNC(=O)NC(N)NCCC[C@H](NC(=O)CN=[N+]=[N-])C(=O)N(Cc1ccccc1)Cc1ccccc1` (stereo partly drawn), where the note is “literature IC50, protein: Chitinase B, PDB entry 3wd2”, the IC50 was 580 nM (active). Turning to `C[C@H](NC(=O)[C@@H](N)CCC(=O)O)C(=O)N[C@@H](CCC(N)=O)C(=O)N[C@@H](Cc1ccc(C(F)(F)[P+](O)(O)O)cc1)C(=O)N[C@@H](CCC(N)=O)C(=O)N1CCC[C@H]1C(=O)O` (H-EAQ[X1]QP-OH), the half-maximal inhibitory concentration (IC50) (literature IC50, protein: TYROSINE-PROTEIN PHOSPHATASE NON-RECEPTOR TYPE 1, PTP1B, PDB entry 3zmq) is 360 nM (active).

As for H-DVFYPYPYASGS-OH, for the setting “literature IC50, protein: concanavalin A(ConA), PDB entry 1jyi”, the IC50 was 100000 nM (active). `CC(C)C[C@H](NC(=O)[C@H](CCCCN)NC(=O)[C@H](CCC(=O)O)NC(=O)[C@H](Cc1ccc(O)cc1)NC(=O)[C@H](C)NC(=O)[C@@H]1CCCN1C(=O)[C@@H]1CCCN1C(=O)[C@H](C)N)C(=O)N[C@@H](CO[P+](O)(O)O)C(=O)N[C@@H](C)C(=O)N[C@@H](CCC(=O)O)C(=O)N[C@@H](CCC(N)=O)C(=O)N[C@@H](CO)C(=O)N1CCC[C@H]1C(=O)N1CCC[C@H]1C(=O)O`: the half-maximal inhibitory concentration (IC50) (literature IC50, protein: MHC class II molecule HLA-DR1, PDB entry 3l6f) was 102 nM (active).

As to H-SIGKAFKILGYPD-OH, the half-maximal inhibitory concentration (IC50) (literature IC50, protein: G Protein Beta:Gamma Heterodimer, PDB entry 1xhm) is 470 nM (active). Take `C[C@H](N)C(=O)N[C@@H](Cc1ccc(C(F)(F)[P+](O)(O)O)cc1)C(=O)N[C@@H](C)C(=O)O`: under “literature IC50, protein: TYROSINE-PROTEIN PHOSPHATASE NON-RECEPTOR TYPE 1, PTP1B, PDB entry 3zmp”, the IC50 is 2130 nM (active).

Consider `CC(C)C[C@H](NC(=O)CNC(=O)[C@@H](NC(=O)[C@@H](NC(=O)[C@H](C)NC(=O)[C@@H]1CCCN1C(=O)[C@@H](N)CC(C)C)C(C)C)C(C)C)C(=O)N[C@@H](CO)C(=O)N1CCC[C@H]1C(=O)NCC(=O)N[C@@H](CCC(=O)O)C(=O)N[C@@H](CCC(N)=O)C(=O)N[C@@H](CCC(=O)O)C(=O)N[C@@H](Cc1ccc(O)cc1)C(=O)O`, for which the IC50 (literature IC50, protein: HLA-B*3501, PDB entry 1xh3) was 3100 nM (active). With `CC[C@H](NC(=O)[C@H](CCCCN)NC(=O)[C@H](CCCN=C(N)N)NC(=O)[C@@H]1CCC/C=C\CCC[C@H](NC(=O)[C@H](CCCN=C(N)N)NC(=O)[C@H](CC(C)C)NC(=O)[C@H](CC(C)C)NC(=O)[C@H](CO)NC(=O)[C@@H]2CCCN2C(=O)[C@@H](NC(=O)[C@H](CC(N)=O)NC(=O)[C@H](CCCCN)NC(C)=O)[C@@H](C)CC)C(=O)N[C@@H](CCC(N)=O)C(=O)N[C@@H](C)C(=O)N[C@@H](Cc2c[nH]cn2)C(=O)N1)C(=O)N[C@@H](CCSC)C(=O)N[C@H](C(=O)O)C(C)C` (Ac-KNIPSLLR[Nle(6-ylidene)]QAH[Nle(6-ylidene)]RK[Abu]MV-OH; staple (Z) 9-13), the IC50 (literature IC50, protein: Myosin A tail domain interacting protein, MTIP from Plasmodium falciparum, PDB entry 4mzk) is 4900 nM (active). With `CC[C@H](C)[C@H](NC(=O)[C@H](Cc1c[nH]cn1)NC(=O)[C@H](C)NC(=O)[C@H](CCC(N)=O)NC(=O)[C@@H](NC(=O)[C@H](CCCN=C(N)N)NC(=O)[C@@H]1CCC/C=C\CCC[C@H](NC(=O)[C@H](CC(N)=O)NC(=O)[C@H](CCCCN)NC(C)=O)C(=O)N2CCC[C@H]2C(=O)N[C@@H](CO)C(=O)N[C@@H](CC(C)C)C(=O)N1)C(C)C)C(=O)N[C@@H](CCCN=C(N)N)C(=O)N[C@@H](CCCCN)C(=O)N[C@@H](CCCCN)C(=O)N[C@@H](CCSC)C(=O)N[C@H](C(=O)O)C(C)C` (Ac-KN[Nle(6-ylidene)]PSL[Nle(6-ylidene)]RVQAHIRKKMV-OH; staple (Z) 3-7), the IC50 (literature IC50, protein: Myosin A tail domain interacting protein, MTIP from Plasmodium falciparum, PDB entry 4mzj) was 1600 nM (active). Regarding `Cc1ccc(-c2cnc(Nc3ccc(OCCCN4CCN(C)CC4)cc3)c(C(N)=O)n2)cc1C`, the IC50 (literature IC50, protein: DNA GYRASE SUBUNIT B, PDB entry 4b6c) was 690 nM (active). As for `Nc1ncnc2c1ncn2[C@@H]1O[C@H](CO[P+](O)(O)O[P+](O)(O)N[P+](O)(O)O)[C@@H](O)[C@H]1O`, the IC50 (literature IC50, protein: Microcin-J25 export ATP-binding/permease protein McjD, PDB entry 4pl0) is 39500 nM (active). `Nc1ncnc2c1ncn2[C@@H]1O[C@H](CO[P+](O)(O)O)[C@@H](O)[C@H]1O`: the half-inhibitory concentration (IC50) (literature IC50, protein: Bis(5'-adenosyl)-triphosphatase ENPP4, PDB entry 4lqy) is 129000 nM (active); the half-maximal inhibitory concentration (IC50) (literature IC50, protein: Sus scrofa FRUCTOSE-1,6-BISPHOSPHATASE, PDB entry 1fpi) was 1300 nM (active); the half-inhibitory concentration (IC50) (literature IC50, protein: human liver fructose-1,6-bisphosphatase (FBPase), PDB entry 1fta) was 440 nM (active). As for `Nc1ncnc2c1ncn2[C@@H]1O[C@H](CSCC[C@H](N)C(=O)O)[C@@H](O)[C@H]1O`, the IC50 runs as follows: (literature IC50, protein: Catechol O-methyltransferase COMT, PDB entry 4pyn) 30000 nM (active); (literature IC50, protein: Catechol O-methyltransferase COMT, PDB entry 4pyo) 30000 nM (active). As for `Nc1ncnc2c1ncn2[C@@H]1O[C@H](CO[P+](O)(O)O[P+](O)(O)OC[C@H]2NC[C@H](O)[C@@H]2O)[C@@H](O)[C@H]1O`, under “literature IC50, protein: mouse poly(ADP-ribose) glycohydrolase (PARG) catalytic domain, PDB entry 4na4”, the IC50 is 120 nM (active).

As to `CC#C[C@H]1CN(S(=O)(=O)c2ccc(N)nc2)CCN1c1ccc([C@](O)(CCCC)C(F)(F)F)cc1`, where the note is “literature IC50, protein: Glucokinase regulatory protein hGKRP, PDB entry 4ohk”, the IC50 is 5 nM (active). `Nc1nc(Nc2ccccc2)sc1C(O)c1ccccc1` (stereo not drawn): for the setting “literature IC50, protein: Cyclin-dependent kinase 2, PDB entry 3qtr”, the concentration for half-maximal inhibition (IC50) was 930 nM (active). In the case of `Nc1nc(Nc2ccc(C(=O)O)cc2)sc1C(O)c1cccnc1` (stereo not drawn), the half-inhibitory concentration (IC50) (literature IC50, protein: Cyclin-dependent kinase 2, PDB entry 3rk5) was 4000 nM (active). For the compound `NC(=O)c1ccc(Nc2nc(N)c(C(O)c3cccnc3)s2)cc1` (stereo not drawn), the IC50 (literature IC50, protein: Cyclin-dependent kinase 2, PDB entry 3rk7) was 200 nM (active).
